Laboratory results reported in PubChem BioAssay (EPA / NIEHS).
Activity calls are given as the source filed them. Rule for the calls: active = hit-call score of the fitted dose curve at least 0.9, where 1 is the maximum; inactive = score below 0.9.

Columns and labels:
Conditions in all cases: mRNA level, 48 h; actives raise or lower the signal
[1] = read-out: Apolipoprotein A-V (APOA5) gene, APOA5 (gene 116519); test: LTEA_HepaRG_APOA5: Life Technologies and Expression Analysis (LTEA) Assay for Apolipoprotein A-V (APOA5) gene using HepaRG (AID 2283474)
Method in brief: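 Readout is APOA5 transcript level by qRT-PCR on Fluidigm dynamic arrays, normalized to three housekeeping genes. HepaRG cultures received chemicals for 48 h at up to 100 uM (half-log steps, 0.5% DMSO), with gain or loss scored relative to DMSO.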

[2] = read-out: Apoptosis regulator Bcl-2 (Homo sapiens) (UniProt P10415); test: LTEA_HepaRG_BCL2: Life Technologies and Expression Analysis (LTEA) Assay for Bcl-2 gene using HepaRG (AID 2283475)
Method in brief: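 Each chemical was tested in duplicate on HepaRG cultures held in serum-free induction medium for 48 h, highest concentration 100 uM with half-log dilutions. Transcript levels came from multiplexed qRT-PCR, normalised to housekeeping genes; activity was scored in either direction relative to DMSO.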

[3] = read-out: Bcl-2 (BID) gene, BID (gene 637); test: LTEA_HepaRG_BID: Life Technologies and Expression Analysis (LTEA) Assay for Bcl-2 (BID) gene using HepaRG (AID 2283476)
Method in brief: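 Assay used HepaRG hepatic cells treated 48 h in serum-free medium with half-log dilutions from 100 uM. Endpoint: BID mRNA, qRT-PCR, normalized to ACTB/GAPDH/POLR2A.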

Caspase-3 (Homo sapiens) = Caspase-3 (Homo sapiens) (UniProt P42574); test: LTEA_HepaRG_CASP3: Life Technologies and Expression Analysis (LTEA) Assay for cysteine-aspartic acid protease (CASP3) using HepaRG (AID 2283477)
Method in brief: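 Read-out is CASP3 mRNA level by TaqMan qRT-PCR in human HepaRG cells after 48 h chemical exposure. Eight half-log concentrations topping at 100 uM were tested in 0.5% DMSO; gain or loss was fitted relative to DMSO.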

[4] = read-out: Cytochrome P450 (CYP24A1), CYP24A1 (gene 1591); test: LTEA_HepaRG_CYP24A1: Life Technologies and Expression Analysis (LTEA) Assay for Cytochrome P450 (CYP24A1) using HepaRG (AID 2283478)
Method in brief: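 HepaRG, 48 h chemical exposure, 8-pt half-log CRC from 100 uM, 0.5% DMSO vehicle, duplicates. Endpoint: CYP24A1 mRNA by Fluidigm TaqMan qRT-PCR, normalized ACTB/GAPDH/POLR2A; gain/loss fit vs DMSO.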

[5] = read-out: Cytochrome P450 (CYP1A2), CYP1A2 (gene 1544); test: LTEA_HepaRG_CYP1A2: Life Technologies and Expression Analysis (LTEA) Assay for Cytochrome P450 (CYP1A2) using HepaRG (AID 2283479)
Method in brief: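 CYP1A2 transcript induction or loss, quantified by Fluidigm qRT-PCR against three housekeeping genes, was fitted bidirectionally against 0.5% DMSO controls. Human HepaRG cells received eight half-log concentrations from 100 uM over 48 h.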

[6] = read-out: cysteine-aspartic acid protease (CASP8), CASP8 (gene 841); test: LTEA_HepaRG_CASP8: Life Technologies and Expression Analysis (LTEA) Assay for cysteine-aspartic acid protease (CASP8) using HepaRG (AID 2283480)
Method in brief: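 qRT-PCR readout of CASP8 mRNA, normalized to three housekeeping genes, after 48 h chemical exposure of HepaRG cells; 8-point half-log series, top 100 uM, 0.5% DMSO vehicle. Bidirectional curve fitting against DMSO baseline.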

[7] = read-out: Cytochrome P450 (CYP2B6), CYP2B6 (gene 1555); test: LTEA_HepaRG_CYP2B6: Life Technologies and Expression Analysis (LTEA) Assay for Cytochrome P450 (CYP2B6) using HepaRG (AID 2283481)
Method in brief: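 HepaRG cells plated 48 h, switched to serum-free induction medium, then dosed 48 h (8 points, half-log from 100 uM, 0.5% DMSO). RNA isolated; CYP2B6 expression measured by qRT-PCR; gain or loss fitted relative to DMSO.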

[8] = read-out: Cytochrome P450 2C19 (Homo sapiens) (UniProt P33261); test: LTEA_HepaRG_CYP2C19: Life Technologies and Expression Analysis (LTEA) Assay for CYP2C19 using HepaRG (AID 2283482)
Method in brief: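 Transcript levels of CYP2C19 were quantified by qRT-PCR after HepaRG cells were treated for 48 hours with test chemicals up to 100 uM (eight half-log concentrations, 0.5% DMSO vehicle). Gain or loss of signal was fitted relative to DMSO.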

CYP2C8 (gene 1558) = test: LTEA_HepaRG_CYP2C8: Life Technologies and Expression Analysis (LTEA) Assay for CYP2C8 using HepaRG (AID 2283483)
Method in brief: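 HepaRG (human liver line), 48 h chemical exposure, 8-pt half-log series from 100 uM, 0.5% DMSO vehicle. Readout: CYP2C8 transcript by qRT-PCR, housekeeping-normalized. Bidirectional fit vs DMSO baseline.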

CYP2C9 (gene 1559) = test: LTEA_HepaRG_CYP2C9: Life Technologies and Expression Analysis (LTEA) Assay for CYP2C9 using HepaRG (AID 2283484)
Method in brief: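 HepaRG, 48 h dosing, 8-pt half-log series, top 100 uM, 0.5% DMSO vehicle. Read-out: CYP2C9 transcript by TaqMan qRT-PCR, housekeeping-normalized (ACTB/GAPDH/POLR2A). Gain or loss fitted vs DMSO baseline.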

CYP2E1 (gene 1571) = test: LTEA_HepaRG_CYP2E1: Life Technologies and Expression Analysis (LTEA) Assay for CYP2E1 using HepaRG (AID 2283485)
Method in brief: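 Assay uses 48 h exposure of HepaRG hepatic cells, eight concentrations to 100 uM. Expression of CYP2E1 is quantified by TaqMan qRT-PCR with ACTB, GAPDH and POLR2A normalization; curves fitted in both directions relative to vehicle.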

CYP4A11 (gene 1579) = test: LTEA_HepaRG_CYP4A11: Life Technologies and Expression Analysis (LTEA) Assay for CYP4A11 using HepaRG (AID 2283486)
Method in brief: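 HepaRG, 48 h chem exposure, 8 conc (100 uM top, half-log), 0.5% DMSO vehicle; qRT-PCR readout, housekeeping-gene normalized; bidirectional curve fit vs DMSO baseline.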

[9] = read-out: Cytochrome P450 3A4 (Homo sapiens) (UniProt P08684); test: LTEA_HepaRG_CYP3A4: Life Technologies and Expression Analysis (LTEA) Assay for CYP3A4 using HepaRG (AID 2283487)
Method in brief: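 CYP3A4 transcript measured by TaqMan qRT-PCR and normalized to three housekeeping genes after 48 h chemical exposure of human HepaRG cells. Top concentration 100 uM, half-log steps, 0.5% DMSO vehicle; gain or loss fitted against DMSO baseline.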

[10] = read-out: DNA damage-inducible transcript 3 (DDIT3), DDIT3 (gene 1649); test: LTEA_HepaRG_DDIT3: Life Technologies and Expression Analysis (LTEA) Assay for DNA damage-inducible transcript 3 (DDIT3) using HepaRG (AID 2283488)
Method in brief: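 Eight-point concentration-response (100 uM highest, half-log dilutions) in HepaRG, 48 h, duplicate wells. Endpoint: qRT-PCR mRNA, normalized (ACTB, GAPDH, POLR2A), bidirectional fitting with DMSO as baseline.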

[11] = read-out: Pro-epidermal growth factor (Homo sapiens) (UniProt P01133); test: LTEA_HepaRG_EGF: Life Technologies and Expression Analysis (LTEA) Assay for Epidermal growth factor (EGF) using HepaRG (AID 2283489)
Method in brief: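 HepaRG, 48 h dosing, 100 uM top, half-log x8, 0.5% DMSO. Readout: TaqMan qRT-PCR (Fluidigm array), housekeeping-normalized. Gain or loss of signal fit vs DMSO.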

[12] = read-out: Ezrin (EZR), EZR (gene 7430); test: LTEA_HepaRG_EZR: Life Technologies and Expression Analysis (LTEA) Assay for Ezrin (EZR) using HepaRG (AID 2283491)
Method in brief: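 HepaRG, 48 h chemical exposure, 8-pt half-log series from 100 uM, 0.5% DMSO vehicle, duplicates. Read-out: EZR mRNA by TaqMan qRT-PCR (Fluidigm array), housekeeping-normalized; bidirectional curve fit vs DMSO baseline.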

[13] = read-out: Cytochrome P450 3A7 (Homo sapiens) (UniProt P24462); test: LTEA_HepaRG_CYP3A7: Life Technologies and Expression Analysis (LTEA) Assay for CYP3A7 using HepaRG (AID 2283492)
Method in brief: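 Human HepaRG liver cells, 48 h post-plating, switched to serum-free induction medium and exposed in duplicate for 48 h. Dosing: 100 uM top, half-log dilutions, 8 points, 0.5% DMSO vehicle. Read-out: CYP3A7 mRNA, gain or loss fitted against DMSO baseline.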

CYP3A5 (gene 1577) = test: LTEA_HepaRG_CYP3A5: Life Technologies and Expression Analysis (LTEA) Assay for CYP3A5 using HepaRG (AID 2283493)
Method in brief: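 Readout was CYP3A5 mRNA by qRT-PCR. HepaRG cultures were exposed for 48 h in serum-free induction medium to chemicals at up to 100 uM, and responses were fitted in both directions relative to DMSO vehicle.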

[14] = read-out: Early growth response protein 1 (EGR1) transcription factor, EGR1 (gene 1958); test: LTEA_HepaRG_EGR1: Life Technologies and Expression Analysis (LTEA) Assay for Early growth response protein 1 (EGR1) transcription factor using HepaRG (AID 2283490)
Method in brief: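 HepaRG, 48 h exposure, 8-pt half-log series from 100 uM, 0.5% DMSO vehicle; EGR1 transcript by TaqMan qRT-PCR (Fluidigm array), housekeeping-normalized; bidirectional fit relative to DMSO baseline.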

Measured: AC50

Chain of Apoptosis regulator Bcl-2 (Homo sapiens) (P10415 whole entry, looked up): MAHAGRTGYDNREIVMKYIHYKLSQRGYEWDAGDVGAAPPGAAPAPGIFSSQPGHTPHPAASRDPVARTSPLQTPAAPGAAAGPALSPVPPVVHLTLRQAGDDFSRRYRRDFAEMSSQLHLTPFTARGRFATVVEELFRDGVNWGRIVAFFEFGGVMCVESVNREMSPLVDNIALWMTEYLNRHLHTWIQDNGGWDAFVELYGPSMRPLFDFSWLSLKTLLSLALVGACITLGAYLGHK
Chain of Cytochrome P450 3A4 (Homo sapiens) (P08684 whole entry, looked up): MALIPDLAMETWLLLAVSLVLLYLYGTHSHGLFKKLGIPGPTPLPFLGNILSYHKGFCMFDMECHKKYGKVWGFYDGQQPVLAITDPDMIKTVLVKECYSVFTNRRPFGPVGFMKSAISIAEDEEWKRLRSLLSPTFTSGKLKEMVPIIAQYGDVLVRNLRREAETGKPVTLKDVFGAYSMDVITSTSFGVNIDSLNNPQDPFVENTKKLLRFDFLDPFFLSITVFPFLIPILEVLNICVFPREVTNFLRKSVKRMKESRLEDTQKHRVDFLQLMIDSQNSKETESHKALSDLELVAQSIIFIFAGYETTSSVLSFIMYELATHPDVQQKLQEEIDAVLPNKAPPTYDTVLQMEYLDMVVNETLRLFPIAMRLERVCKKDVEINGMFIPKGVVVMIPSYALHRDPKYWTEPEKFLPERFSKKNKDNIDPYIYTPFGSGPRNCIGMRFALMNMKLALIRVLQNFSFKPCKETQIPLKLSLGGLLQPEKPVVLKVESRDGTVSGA
Chain of Caspase-3 (Homo sapiens) (P42574 whole entry, looked up): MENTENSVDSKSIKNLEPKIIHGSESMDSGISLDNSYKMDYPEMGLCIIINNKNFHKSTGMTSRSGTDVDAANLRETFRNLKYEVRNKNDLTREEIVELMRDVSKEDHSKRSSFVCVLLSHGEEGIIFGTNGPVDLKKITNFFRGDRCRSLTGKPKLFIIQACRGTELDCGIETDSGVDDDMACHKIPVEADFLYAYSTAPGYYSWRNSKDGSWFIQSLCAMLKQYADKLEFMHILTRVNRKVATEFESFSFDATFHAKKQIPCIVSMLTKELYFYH
Chain of Cytochrome P450 3A7 (Homo sapiens) (P24462 whole entry, looked up): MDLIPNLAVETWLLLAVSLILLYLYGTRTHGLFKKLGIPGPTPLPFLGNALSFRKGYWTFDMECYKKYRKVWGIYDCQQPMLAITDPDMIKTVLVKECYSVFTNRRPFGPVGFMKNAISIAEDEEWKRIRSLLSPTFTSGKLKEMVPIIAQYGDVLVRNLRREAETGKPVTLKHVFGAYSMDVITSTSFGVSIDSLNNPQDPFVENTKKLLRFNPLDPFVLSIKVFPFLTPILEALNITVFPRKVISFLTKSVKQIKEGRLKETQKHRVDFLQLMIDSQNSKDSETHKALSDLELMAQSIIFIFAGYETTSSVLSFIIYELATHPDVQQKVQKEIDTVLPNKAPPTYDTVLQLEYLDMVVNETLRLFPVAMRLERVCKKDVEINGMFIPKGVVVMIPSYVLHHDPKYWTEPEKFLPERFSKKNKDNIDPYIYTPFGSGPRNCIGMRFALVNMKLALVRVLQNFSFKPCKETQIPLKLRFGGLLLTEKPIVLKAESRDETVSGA
Chain of Cytochrome P450 2C19 (Homo sapiens) (P33261 whole entry, looked up): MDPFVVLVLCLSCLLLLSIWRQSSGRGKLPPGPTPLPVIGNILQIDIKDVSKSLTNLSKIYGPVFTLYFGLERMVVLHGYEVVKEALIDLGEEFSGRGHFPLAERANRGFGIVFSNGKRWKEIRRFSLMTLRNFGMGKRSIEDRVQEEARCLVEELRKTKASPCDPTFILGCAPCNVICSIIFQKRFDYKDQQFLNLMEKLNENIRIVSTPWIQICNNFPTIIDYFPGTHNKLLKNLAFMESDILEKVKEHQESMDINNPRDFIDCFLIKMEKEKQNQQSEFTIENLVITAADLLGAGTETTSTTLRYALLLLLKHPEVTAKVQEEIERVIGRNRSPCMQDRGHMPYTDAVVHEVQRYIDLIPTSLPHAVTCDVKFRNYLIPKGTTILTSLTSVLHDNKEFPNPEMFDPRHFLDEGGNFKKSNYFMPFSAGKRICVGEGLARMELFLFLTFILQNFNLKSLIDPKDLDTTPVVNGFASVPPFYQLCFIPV

Cn1cc(-c2ccccc2)c(=O)c(-c2cccc(C(F)(F)F)c2)c1
active: [5] 87.5 µM | [7] 1.09 µM | [8] 4.63 µM | CYP2C8 (gene 1558) 3.59 µM | CYP2C9 (gene 1559) 0.468 µM | CYP2E1 (gene 1571) 11.9 µM | [9] 2.92 µM | [10] 89.8 µM | [13] 1.52 µM
not listed: [14]
inactive: all other assays above

Nc1ccc(Cc2ccc(N)cc2)cc1
active: [5] 31.3 µM | [7] 11.5 µM | [8] 14.5 µM | CYP2C9 (gene 1559) 20 µM | [13] 21.4 µM
not listed: [14]
inactive: all other assays above

CC(C)(OOC(C)(C)c1ccccc1)c1ccccc1
active: [7] 7.24 µM | [8] 30 µM | CYP2C8 (gene 1558) 25.4 µM | CYP2E1 (gene 1571) 35.1 µM | [9] 23.9 µM | [13] 40.4 µM
inactive: all other assays above

CCOc1cccc(C2(N3CCN(c4ccccc4)CC3)CCC(C)CC2)c1 (stereo not given)
active: [5] 16.6 µM | [7] 30.8 µM
not listed: [13]
inactive: all other assays above

OCCOCCO
active: [7] 0.128 µM
inactive: all other assays above

N#CC(Br)(Br)C(N)=O
not listed: [14]
inactive: all other assays above

Nc1ccc([N+](=O)[O-])cc1
active: [5] 39.3 µM
not listed: [14]
inactive: all other assays above
